This is an account of results in PubChem BioAssay (Tox21).

Assay [1] can be described thus: qHTS RealTime-Glo MT Cell Viability Assay in HepG2 cells - 32 hour (AID 1224877). Note: nearly all actives have a fitted effect of over 55% in size. Note: potency is the fitted concentration of half-maximal effect. The method in brief: (§1)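 HepG2 suspension premixed with RealTime-Glo reagents is plated at 600 cells per well and left 5 h at 37 C/5% CO2. Compounds in DMSO then go in, and bioluminescence reflecting viable cell number is recorded over 40 h.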
In general terms: In qHTS, concentration-response curves come from the screen itself.

The nature of assay [2]: A CellTox Green Cytotoxicity Assay to monitor cytotoxicity in HepG2 cells - 24 hour (AID 1224878). Note: nearly all actives have a fitted effect of over 45% in size. Note: potency is the fitted concentration of half-maximal effect. In short, it runs like this: (§2)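 Cytotoxicity was tracked as dead-cell DNA fluorescence in HepG2 cells treated with test compounds at 37 C; each time-point value comes from one kinetic series spanning 0, 8, 16, 24, 32 and 40 h.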
Assay [3] can be described thus: A CellTox Green Cytotoxicity Assay to monitor cytotoxicity in HepG2 cells - 40 hour (AID 1224879). Note: nearly all actives have a fitted effect of over 40% in size. Note: potency is the fitted concentration of half-maximal effect. In short, it runs like this: as §2
Assay [4] in a line: qHTS RealTime-Glo MT Cell Viability Assay in HEK293 cells - 0 hour (AID 1224880). Note: top concentration of the series differs between compounds; nearly all actives have a fitted effect of over 45% in size. In short, it runs like this: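 Kinetic, non-lysing viability readout. Seed HEK293 (600/well) with reagent, incubate 5 h at 37 C/5% CO2, pin 23 nL compound in DMSO, incubate at 37 C, read luminescence at 0, 8, 16, 24, 32, 40 h.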
The nature of assay [5]: A CellTox Green Cytotoxicity Assay to monitor cytotoxicity in HEK293 cells - 32 hour (AID 1224881). Note: nearly all actives have a fitted effect of over 40% in size. Note: potency is the fitted concentration of half-maximal effect. In short, it runs like this:
(§3)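 Real-time, in one plate: 600 HEK293 cells/well with dead-cell DNA dye, pinned compound after 5 h, 37 C incubation over 40 h; viable cells give no appreciable fluorescence.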

Assay [6] is described as follows: A CellTox Green Cytotoxicity Assay to monitor cytotoxicity in HepG2 cells - 0 hour (AID 1224882). Note: nearly all actives have a fitted effect of over 35% in size. The method in brief: as §2
Assay [7] can be described thus: A CellTox Green Cytotoxicity Assay to monitor cytotoxicity in HepG2 cells - 32 hour (AID 1224883). Note: nearly all actives have a fitted effect of over 50% in size. Note: potency is the fitted concentration of half-maximal effect. In short, it runs like this:
as §2

Assay [8] is described as follows: A CellTox Green Cytotoxicity Assay to monitor cytotoxicity in HEK293 cells - 8 hour (AID 1224884). Note: nearly all actives have a fitted effect of over 35% in size. Note: potency is the fitted concentration of half-maximal effect. In short, it runs like this:
as §3

Assay [9] in a line: qHTS RealTime-Glo MT Cell Viability Assay in HEK293 cells - 24 hour (AID 1224886). Note: nearly all actives have a fitted effect of over 50% in size. Note: potency is the fitted concentration of half-maximal effect. The method in brief: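 Reads taken at 0, 8, 16, 24, 32 and 40 h from the same wells. HEK293 cells (600/well) carried RealTime-Glo reagents from seeding, with compound added after a 5 h settle at 37 C.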
A short description of assay [10]: qHTS RealTime-Glo MT Cell Viability Assay in HepG2 cells - 16 hour (AID 1224885). Note: nearly all actives have a fitted effect of over 50% in size. Note: potency is the fitted concentration of half-maximal effect. The method in brief: as §1

Values without a mark were called inactive. Records with an inconclusive call do not appear. Activity calls are given as the source filed them. Calls come from the whole dose curve; as a rule, active = well fitted curve in the direction sought with a large enough effect in the repeat runs; inconclusive = weak or mixed curves; inactive = no such curve, though single readings can be large; an effect the other way counts as inactive or inconclusive.

Take `Cn1ccnc1`: the Potency result in assay [1], in assay [2], in assay [3], in assay [4], in assay [5] and in assay [6] was “inactive” in each case. Besides, the Potency result in [7], in [8] and in assay [9] was “inactive” in each case.

Take `c1ccc(-c2ccccc2-c2ccccc2)cc1`: the Potency entry in [1], in [2], in [3], in [4], in [6] and in assay [7] was “inactive” throughout. In addition, the Potency entry in assay [8] and in assay [9] was “inactive” each time.

Consider `C[C@H]1O[C@@H](O[C@H]2CC[C@@]3(C)[C@H](CC[C@@H]4[C@@H]3C[C@@H](O)[C@]3(C)[C@@H](C5=CC(=O)OC5)CC[C@]43O)C2)C[C@H](O)[C@@H]1O[C@H]1C[C@H](O)[C@H](O[C@H]2C[C@H](O)[C@H](O[C@@H]3O[C@H](CO)[C@@H](O)[C@H](O)[C@H]3O)[C@@H](C)O2)[C@@H](C)O1`, for which the Potency result in assay [1], in assay [2], in [3], in [4], in assay [6] and in assay [8] was “inactive” throughout. In [10], the Potency entry was “inactive”. For the same compound, in assay [9], the Potency is 0.268 µM (active).

Take `O=C1C=CC(=O)N1c1cccc(N2C(=O)C=CC2=O)c1`: the Potency in assay [1] was 15.5 µM (active); in assay [2], 12.3 µM (active); in assay [3], 12.3 µM (active); in assay [10], 15.5 µM (active); in assay [9], 11 µM (active). The Potency entry in [4], in assay [6] and in assay [8] was “inactive” throughout.

In the case of `c1ccc2occc2c1`, the Potency result in assay [1], in [2], in assay [3], in assay [4], in assay [6] and in assay [8] was “inactive” in each case. For the same compound, the Potency result in assay [9] is “inactive”.

In the case of `CSc1ccc(O)cc1C`, the Potency result in assay [1], in [2], in assay [3], in [4], in assay [6] and in assay [7] was “inactive” in each case. Moreover, the Potency result in assay [8], in assay [10] and in assay [9] was “inactive” in each case.

With `CSc1nnc(C(C)(C)C)c(=O)[nH]1`, the Potency entry in assay [1], in assay [2], in assay [3], in assay [4], in [6] and in [7] was “inactive” each time. Also, the Potency result in assay [8], in [10] and in assay [9] was “inactive” throughout.

For the compound `CN1CCN(C)CC1`, the Potency entry in assay [1], in assay [2], in assay [3], in assay [4], in [5] and in [6] was “inactive” throughout. The Potency result in assay [8], in [10] and in assay [9] was “inactive” each time.

Regarding `CCOc1nc(F)cc2nc(S(=O)(=O)Nc3c(Cl)cccc3C(=O)OC)nn12`, the Potency entry in assay [1], in [2], in assay [3], in [4], in assay [6] and in assay [8] was “inactive” throughout. The Potency result in assay [9] is “inactive”.

In the case of `CCN(CC)c1ccc2c(c1)Oc1cc(N(CC)CC)ccc1C21OC(=O)c2ccccc21`, the Potency entry in [1], in assay [4] and in [10] was “inactive” each time. Further, the Potency in assay [2] is 23.9 µM (active); in assay [3], 23.9 µM (active); in assay [5], 19 µM (active); in assay [7], 23.9 µM (active); in assay [8], 23.9 µM (active).

As to `CCC(O)CO` (configuration not stated), the Potency entry in assay [1], in assay [2], in assay [3], in assay [4], in [5] and in assay [6] was “inactive” throughout. In addition, the Potency entry in assay [8], in assay [10] and in assay [9] was “inactive” in each case.

With `CC1=CC[C@@H](C(C)(C)O)CC1`, the Potency entry in assay [1], in assay [2], in assay [3], in assay [4], in assay [5] and in assay [6] was “inactive” each time. Besides, the Potency result in assay [8] and in assay [9] was “inactive” each time.

Consider `CC(=O)CC(N)=O`, for which the Potency result in [1], in assay [2], in assay [3], in assay [4], in assay [5] and in assay [6] was “inactive” each time. Also, the Potency result in [7], in [8] and in [9] was “inactive” each time.

Take `O=[N+]([O-])c1ccc(CO)cc1`: the Potency entry in assay [1], in assay [2], in assay [3], in [4], in assay [5] and in [6] was “inactive” in each case. Moreover, the Potency entry in [8], in assay [10] and in [9] was “inactive” in each case.

Regarding `CC1(C)[C@H]2CC[C@]1(C)C(=O)C2`, the Potency entry in [1], in [2], in assay [3], in assay [4], in [6] and in assay [7] was “inactive” each time. The Potency entry in [8] and in [9] was “inactive” each time.

As for `O=[N+]([O-])c1ccc(O)c2ncccc12`, the Potency entry in assay [1], in [2], in assay [4], in assay [5] and in assay [8] was “inactive” each time. Further, in assay [3], the Potency was 4.25 µM (active).

For `Cc1ccc(C=O)cc1`, the Potency result in assay [1], in assay [2], in assay [3], in assay [4], in assay [6] and in assay [8] was “inactive” each time. The Potency entry in assay [10] and in assay [9] was “inactive” in each case.

On to `S=C1NC=NC2N=CNC12` (configuration not stated), for which the Potency entry in [1], in assay [2], in [3], in [4], in assay [5] and in assay [6] was “inactive” each time. For the same compound, the Potency result in assay [8] and in assay [10] was “inactive” in each case. Besides, the Potency in [9] was 21.9 µM (active).

In the case of `[Cl][Sc]([Cl])[Cl]`, the Potency entry in assay [1], in assay [2], in assay [3], in assay [4], in assay [5] and in [6] was “inactive” throughout. The Potency result in assay [8], in [10] and in assay [9] was “inactive” throughout.

For the compound `Nc1cc([N+](=O)[O-])ccc1Cl`, the Potency result in assay [1], in [2], in [3], in assay [4], in assay [5] and in [6] was “inactive” throughout. Besides, the Potency result in [7], in [8] and in assay [9] was “inactive” throughout.

On to `C=C(C)CCO`, for which the Potency entry in [1], in [2], in assay [3], in [4], in [5] and in [6] was “inactive” each time. Also, the Potency entry in assay [8], in [10] and in assay [9] was “inactive” in each case.

`CCc1cccc(C)c1N(C(=O)C(=O)O)C(C)COC` (configuration not stated): the Potency result in assay [1], in assay [2], in assay [3], in assay [4], in assay [5] and in assay [6] was “inactive” each time. Besides, the Potency entry in assay [7], in assay [8] and in assay [9] was “inactive” each time.

With `CCN(CC)c1ccc(C=O)c(O)c1`, the Potency entry in [1], in assay [2], in assay [3], in assay [4], in assay [6] and in [7] was “inactive” each time. Besides, the Potency entry in assay [8], in assay [10] and in assay [9] was “inactive” in each case.

Consider `Nc1cc([N+](=O)[O-])cc(Cl)c1O`, for which the Potency result in assay [1], in assay [2], in assay [3], in assay [4], in assay [5] and in [6] was “inactive” in each case. The Potency result in [7], in [8] and in [9] was “inactive” throughout.
